The values that follow come from PubChem BioAssay (Tox21).

Inconclusive results are not listed. A call without a number means that no potency is given here. Some compounds were tested as several samples or in several runs, with calls that do not always agree. The source made the active and inactive calls. Unless noted, calls follow the shape of the dose curve; as a rule, active = well fitted curve in the direction sought with a large enough effect in the repeat runs; inconclusive = weak or mixed curves; inactive = no such curve, though single readings can be large; an effect the other way counts as inactive or inconclusive.

The first assay in a line: qHTS assay to identify small molecule antagonists of the progesterone receptor (PR) signaling pathway - cell viability counter screen (AID 1346798). Also: nearly all actives have a fitted effect of over 50% in size. The conditions noted are these: PR-UAS-bla HEK293T viability, CellTiter-Glo luminescence, 16 h; series mostly up to 92.4 µM; activity change, negative = cytotoxicity: at the top concentration. The procedure, abridged: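 ATP content as viability readout: CellTiter-Glo luminescence, 30 min room temperature, in PR-UAS-bla HEK293T cells after 16 hr compound/R5020 treatment at 37C and 5% CO2.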
(In qHTS, concentration-response curves come from the screen itself.)
Consider `CN(C)CCC(c1ccccc1)c1ccccn1` (centres undefined), for which the Potency entry is “inactive”.
Same read-out and setting: for `O=c1[nH]c(=O)n([C@H]2C[C@H](O)[C@@H](CO)O2)cc1Br` the value was “inactive”; for `OCCOCCOCCO`, “inactive”.
As for `CC(=O)OCC(=O)[C@@]12N=C(C)O[C@@H]1C[C@H]1[C@@H]3CCC4=CC(=O)C=C[C@]4(C)[C@H]3[C@@H](O)C[C@@]12C`, the “activity change, negative = cytotoxicity” value was -5.39% [at 42.5 µM] (inactive).
As for `O=C(O)c1ccc2c(c1)C(=O)OC2=O`, the Potency entry was “inactive”.
The same measure, in the same setting: for `OC[C@H]1O[C@@](CO)(O[C@H]2O[C@H](CO)[C@@H](O)[C@H](O)[C@H]2O)[C@@H](O)[C@@H]1O` the value was “inactive”; for `Cc1ccc(N(C)C)cc1`, “inactive”; for `O=C(OCCOCCOC(=O)c1ccccc1)c1ccccc1`, “inactive”.
As for `O=C(Oc1ccccc1)c1ccccc1`, the Potency entry is “inactive”.
Still for that read-out and setting: in the case of `CC(C)(N)CO` it was “inactive”; in that of `OCc1cccnc1`, “inactive”.
Same read-out and setting: for `CCCC(C)=O` the value was “inactive”; for `CCCCC(CC)COC(=O)CCCCC(=O)OCC(CC)CCCC` (centres undefined), “inactive”.
Take `CCCCCC/C(C=O)=C\c1ccccc1`: the Potency result is “inactive”.
Consider `Cc1ccc(S(N)(=O)=O)cc1`, for which the Potency entry was “inactive”.
`FC(F)(F)c1ccc(Cl)c(Cl)c1`: the “activity change, negative = cytotoxicity” value was -0.891% (inactive).
Regarding `C[Si](O[Si](C)(C)C)O[Si](C)(C)C`, the Potency entry was “inactive”.
As for `C=C(C)C(=O)Nc1ccc(Cl)c(Cl)c1`, the Potency result is “inactive”.
Still for that read-out and setting: in the case of `CCCCC(CC)COC(=O)CS` (centres undefined) it was “inactive”.
Still for that read-out and setting: in the case of `COS(C)(=O)=O` it was “inactive”.
On to `CC(c1cc2ccccc2s1)N(O)C(N)=O` (centres undefined), for which the Potency entry was “inactive”.
Regarding `Cc1cc(C)c(C)cc1C`, the Potency entry is “inactive”.
The same measure, in the same setting: in the case of `CCCCOC(=O)COc1ccc(Cl)cc1Cl` it was “inactive”; in that of `Oc1cccc2ccccc12`, “inactive”; in that of `CC1CCC2CC1C2(C)C` (centres undefined), “inactive”.
Turning to `CCCCCOC(C)=O`, the “activity change, negative = cytotoxicity” value is -1.84% (inactive).
As to `CCCCCC(N)=O`, the Potency result is “inactive”.
Still for that read-out and setting: in the case of `C=CCOC(=O)c1ccccc1C(=O)OCC=C` it was “inactive”.
As for `OCC(CO)(CBr)CBr`, the Potency result is “inactive”.
As to `O=c1[nH]c(=O)n([C@H]2CCCO2)cc1F`, the Potency result is “inactive”.
As for `CCCCN(CCCC)CCCC`, the Potency result is “inactive”.
In the case of `C=CCNC(N)=S`, the “activity change, negative = cytotoxicity” value was -0.0376% [at 42.5 µM] (inactive).
Consider `COc1cc(Cc2cnc(N)nc2N)cc(OC)c1OC`, for which the Potency entry is “inactive”.
On the same count and under the same terms, in the case of `O=C1CCC(N2C(=O)c3ccccc3C2=O)C(=O)N1` (centres undefined) it was “inactive”.
In the case of `C=C(C)C(=O)OCCOCCOCCOC(=O)C(=C)C`, the “activity change, negative = cytotoxicity” value is -2.75% (inactive).
For the molecule `CCC(O)OCCCOC` (centres undefined), the Potency result was “inactive”.
For the molecule `CN(C)CCCN`, the Potency entry is “inactive”.
On the same count and under the same terms, for `CCc1cccc(C)c1N` the value was “inactive”.

A further assay can be described thus: qHTS assay to identify small molecule agonists of the progesterone receptor (PR) signaling pathway - cell viability counter screen (AID 1346799; calls by dose curve; also: nearly all actives have a fitted effect of over 45% in size; also: potency is read from the fitted curve at half-maximal effect). The settings on record: PR-UAS-bla HEK293T viability, CellTiter-Glo luminescence, 16 h; series mostly up to 92.4 µM; activity change, negative = cytotoxicity: at the top concentration. In outline:
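Cytotoxicity in PR-bla HEK293T cells: 16 h compound, 37C; CellTiter-Glo added post-FRET read; luminescence after 30 min RT.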
Consider `CN(C)CCC(c1ccccc1)c1ccccn1` (centres undefined), for which the Potency entry is “inactive”.
On to `O=c1[nH]c(=O)n([C@H]2C[C@H](O)[C@@H](CO)O2)cc1Br`, for which the “activity change, negative = cytotoxicity” value is -5.48% (inactive).
Still for that read-out and setting: in the case of `OCCOCCOCCO` it was -1.57% (inactive).
For the molecule `CC(=O)OCC(=O)[C@@]12N=C(C)O[C@@H]1C[C@H]1[C@@H]3CCC4=CC(=O)C=C[C@]4(C)[C@H]3[C@@H](O)C[C@@]12C`, the Potency entry is “inactive”.
With `O=C(O)c1ccc2c(c1)C(=O)OC2=O`, the “activity change, negative = cytotoxicity” value is -0.162% (inactive).
`OC[C@H]1O[C@@](CO)(O[C@H]2O[C@H](CO)[C@@H](O)[C@H](O)[C@H]2O)[C@@H](O)[C@@H]1O`: the Potency entry was “inactive”.
Consider `Cc1ccc(N(C)C)cc1`, for which the Potency result is “inactive”.
As to `O=C(OCCOCCOC(=O)c1ccccc1)c1ccccc1`, the “activity change, negative = cytotoxicity” value is -12.4% (inactive).
As for `O=C(Oc1ccccc1)c1ccccc1`, the Potency result was “inactive”.
With `CC(C)(N)CO`, the Potency result is “inactive”.
The same measure, in the same setting: for `OCc1cccnc1` the value was “inactive”.
As to `CCCC(C)=O`, the Potency result is “inactive”.
As to `CCCCC(CC)COC(=O)CCCCC(=O)OCC(CC)CCCC` (centres undefined), the Potency entry is “inactive”.
Regarding `CCCCCC/C(C=O)=C\c1ccccc1`, the Potency result is “inactive”.
On the same count and under the same terms, for `Cc1ccc(S(N)(=O)=O)cc1` the value was “inactive”.
Still for that read-out and setting: for `FC(F)(F)c1ccc(Cl)c(Cl)c1` the value was “inactive”; for `C[Si](O[Si](C)(C)C)O[Si](C)(C)C`, “inactive”.
As to `C=C(C)C(=O)Nc1ccc(Cl)c(Cl)c1`, the “activity change, negative = cytotoxicity” value is 26% (inactive).
In the case of `CCCCC(CC)COC(=O)CS` (centres undefined), the Potency entry was “inactive”.
On the same count and under the same terms, for `COS(C)(=O)=O` the value was “inactive”; for `CC(c1cc2ccccc2s1)N(O)C(N)=O` (centres undefined), “inactive”.
For `Cc1cc(C)c(C)cc1C`, the Potency result is “inactive”.
Regarding `CCCCOC(=O)COc1ccc(Cl)cc1Cl`, the Potency entry is “inactive”.
For the molecule `Oc1cccc2ccccc12`, the Potency result is “inactive”.
On the same count and under the same terms, in the case of `CC1CCC2CC1C2(C)C` (centres undefined) it was “inactive”.
Turning to `CCCCCOC(C)=O`, the “activity change, negative = cytotoxicity” value is 0.319% (inactive).
As for `CCCCCC(N)=O`, the Potency result was “inactive”.
In the case of `C=CCOC(=O)c1ccccc1C(=O)OCC=C`, the Potency entry is “inactive”.
Turning to `OCC(CO)(CBr)CBr`, the “activity change, negative = cytotoxicity” value was -0.67% (inactive).
On to `O=c1[nH]c(=O)n([C@H]2CCCO2)cc1F`, for which the Potency entry is “inactive”.
On to `CCCCN(CCCC)CCCC`, for which the Potency entry was “inactive”.
The same measure, in the same setting: for `C=CCNC(N)=S` the value was 21.2 µM (active) and inactive.
For `COc1cc(Cc2cnc(N)nc2N)cc(OC)c1OC`, the Potency result was “inactive”.
In the case of `O=C1CCC(N2C(=O)c3ccccc3C2=O)C(=O)N1` (centres undefined), the Potency result was “inactive”.
Consider `C=C(C)C(=O)OCCOCCOCCOC(=O)C(=C)C`, for which the “activity change, negative = cytotoxicity” value is 15.8% (inactive).
Regarding `CCC(O)OCCCOC` (centres undefined), the “activity change, negative = cytotoxicity” value is 10.1% (inactive).
For `CN(C)CCCN`, the Potency result is “inactive”.
As to `CCc1cccc(C)c1N`, the Potency entry was “inactive”.

The next assay can be described thus: qHTS assay to identify small molecule antagonists of the TGF-beta/Smad signaling pathway - cell viability counter screen (AID 1346824). Also: nearly all actives have a fitted effect of over 50% in size. The settings on record: SBE-bla HEK293T viability, CellTiter-Glo luminescence; series mostly up to 76.8 µM; viability change, negative = cytotoxic: at the top concentration. The procedure, abridged:
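SBE-bla HEK 293T cells were plated overnight at 37 C, then given compounds in DMSO plus TGF-beta1 (added as 0.25 ng/mL solution) for 5 hr. After the bla read, CellTiter-Glo was added to the same wells and luminescence read after 30 min at room temperature.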
`CN(C)CCC(c1ccccc1)c1ccccn1` (centres undefined): the Potency result was “inactive”.
As for `O=c1[nH]c(=O)n([C@H]2C[C@H](O)[C@@H](CO)O2)cc1Br`, the Potency result was “inactive”.
As to `OCCOCCOCCO`, the Potency result is “inactive”.
On to `CC(=O)OCC(=O)[C@@]12N=C(C)O[C@@H]1C[C@H]1[C@@H]3CCC4=CC(=O)C=C[C@]4(C)[C@H]3[C@@H](O)C[C@@]12C`, for which the Potency entry was “inactive”.
The same measure, in the same setting: in the case of `O=C(O)c1ccc2c(c1)C(=O)OC2=O` it was “inactive”.
In the case of `OC[C@H]1O[C@@](CO)(O[C@H]2O[C@H](CO)[C@@H](O)[C@H](O)[C@H]2O)[C@@H](O)[C@@H]1O`, the Potency entry was “inactive”.
The same measure, in the same setting: for `Cc1ccc(N(C)C)cc1` the value was “inactive”.
Regarding `O=C(OCCOCCOC(=O)c1ccccc1)c1ccccc1`, the Potency result was “inactive”.
The same measure, in the same setting: for `O=C(Oc1ccccc1)c1ccccc1` the value was “inactive”; for `CC(C)(N)CO`, “inactive”; for `OCc1cccnc1`, “inactive”.
For `CCCC(C)=O`, the Potency result is “inactive”.
On the same count and under the same terms, for `CCCCC(CC)COC(=O)CCCCC(=O)OCC(CC)CCCC` (centres undefined) the value was “inactive”; for `CCCCCC/C(C=O)=C\c1ccccc1`, “inactive”; for `Cc1ccc(S(N)(=O)=O)cc1`, “inactive”.
On the same count and under the same terms, in the case of `FC(F)(F)c1ccc(Cl)c(Cl)c1` it was “inactive”; in that of `C[Si](O[Si](C)(C)C)O[Si](C)(C)C`, “inactive”.
Same read-out and setting: in the case of `C=C(C)C(=O)Nc1ccc(Cl)c(Cl)c1` it was “inactive”; in that of `CCCCC(CC)COC(=O)CS` (centres undefined), “inactive”.
On to `COS(C)(=O)=O`, for which the Potency result was “inactive”.
With `CC(c1cc2ccccc2s1)N(O)C(N)=O` (centres undefined), the Potency entry is “inactive”.
Same read-out and setting: for `Cc1cc(C)c(C)cc1C` the value was “inactive”.
Regarding `CCCCOC(=O)COc1ccc(Cl)cc1Cl`, the Potency result is “inactive”.
On to `Oc1cccc2ccccc12`, for which the Potency result is “inactive”.
On to `CC1CCC2CC1C2(C)C` (centres undefined), for which the Potency result was “inactive”.
Still for that read-out and setting: for `CCCCCOC(C)=O` the value was “inactive”.
On to `CCCCCC(N)=O`, for which the “viability change, negative = cytotoxic” value was 0.507% [at 35.3 µM] (inactive).
As to `C=CCOC(=O)c1ccccc1C(=O)OCC=C`, the Potency result was “inactive”.
Consider `OCC(CO)(CBr)CBr`, for which the Potency entry was “inactive”.
The same measure, in the same setting: for `O=c1[nH]c(=O)n([C@H]2CCCO2)cc1F` the value was “inactive”; for `CCCCN(CCCC)CCCC`, “inactive”.
With `C=CCNC(N)=S`, the Potency result was “inactive”.
As for `COc1cc(Cc2cnc(N)nc2N)cc(OC)c1OC`, the Potency entry was “inactive”.
Still for that read-out and setting: for `O=C1CCC(N2C(=O)c3ccccc3C2=O)C(=O)N1` (centres undefined) the value was “inactive”; for `C=C(C)C(=O)OCCOCCOCCOC(=O)C(=C)C`, “inactive”.
As to `CCC(O)OCCCOC` (centres undefined), the Potency result was “inactive”.
Regarding `CN(C)CCCN`, the Potency entry is “inactive”.
The same measure, in the same setting: for `CCc1cccc(C)c1N` the value was “inactive”.
